Laboratory results as given in PubChem BioAssay (EPA / NIEHS).
Active and inactive are the calls of the source. The calls were made as follows: active = hit-call score of the fitted dose curve at least 0.9, where 1 is the maximum; inactive = score below 0.9.

Key:
[1] = target: Transcription factor E2F1 (Homo sapiens) (UniProt Q01094); assay: ATG_E2F_CIS: Attagene CIS-FACTORIAL HepG2 Assay for human E2F Transcription Factor 1 (AID 2282935); conditions: HepG2 Attagene cis-reporter, E2F reporter RNA transcripts; actives raise or lower the signal
Summary of the method: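 Gain or loss of reporter transcript, fitted against DMSO, reflects E2F1-driven transcription. Transiently transfected HepG2 dosed 24 h before RNA isolation. Quantified by fluorescent RT-PCR products separated by capillary electrophoresis.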

[2] = ATG_E_Box_CIS: Attagene CIS-FACTORIAL HepG2 Assay for human Enhancer Box (E-box) (AID 2282936); conditions: HepG2 E-box cis-reporter transcription, actives raise or lower the signal
Summary of the method: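 E-box-driven reporter transcripts measured in transiently transfected HepG2 after 24 h exposure: RNA reverse-transcribed, PCR-amplified, fluorescently labelled, digested and resolved by capillary electrophoresis. Gain or loss relative to DMSO.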

[3] = ATG_M_61_CIS: Attagene CIS-FACTORIAL HepG2 Assay for M61 Transcription Factor (Internal Marker) (AID 2282937); conditions: HepG2 Attagene CIS-FACTORIAL M61 internal marker reporter; actives raise or lower the signal
Summary of the method: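 Transfect HepG2 with MRTUs; dose 24 h; isolate RNA; reverse-transcribe with DNase I treatment; PCR-amplify, FAM-label and cut with HpaI for 2 h at 37 C; resolve by CE. Bidirectional fitting against DMSO.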

[4] = ATG_EGR_CIS: Attagene CIS-FACTORIAL HepG2 Assay for human Early Growth Response 1 (EGR1) (AID 2282938); conditions: HepG2 Attagene CIS-FACTORIAL EGR reporter mRNA; actives raise or lower the signal
Summary of the method: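 After a 24 h treatment of transiently transfected HepG2 cells, total RNA was reverse-transcribed and reporter sequences PCR-amplified, labelled and run on capillary electrophoresis. Reporters sit under cis-regulatory promoters sensing endogenous factors.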

[5] = ATG_M_19_CIS: Attagene CIS-FACTORIAL HepG2 Assay for M19 Transcription Factor (Internal Marker) (AID 2282939); conditions: HepG2 Attagene CIS-FACTORIAL M19 internal marker reporter; actives raise or lower the signal
Summary of the method: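 Transfect HepG2 with MRTU reporter library → dose chemical, 24 h → isolate total RNA, reverse-transcribe with oligo(dT) → PCR, 6-FAM label, HpaI cut (2 h, 37 C) → capillary electrophoresis. Bidirectional fit vs DMSO.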

[6] = ATG_ERE_CIS: Attagene CIS-FACTORIAL HepG2 Assay for Estrogen Response Element (ERE) (AID 2282940); conditions: HepG2 ERE cis-reporter, Attagene RNA transcript; actives raise or lower the signal
Summary of the method: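 Transient MRTU transfection of human HepG2; cis-element promoters; 24 h dosing; total RNA → RT (oligo dT) → PCR → 6-FAM primer extension → HpaI digest → CE fluorescence. Bidirectional fit, DMSO baseline.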

[7] = ATG_Ets_CIS: Attagene CIS-FACTORIAL HepG2 Assay for human Erythroblast Transformation Specific (ETS) (AID 2282941); conditions: HepG2 ETS cis-reporter transcription, actives raise or lower the signal
Summary of the method: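 Cis-regulated reporter mRNA induction in HepG2 (transient transfection), 24 h exposure, RT-PCR plus capillary electrophoresis detection; DMSO serves as negative control and baseline.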

[8] = target: Hepatocyte nuclear factor 3-beta (Homo sapiens) (UniProt Q9Y261); assay: ATG_FoxA2_CIS: Attagene CIS-FACTORIAL HepG2 Assay for human Forkhead box A2 (FOXA2) (AID 2282942); conditions: HepG2 cis-reporter transcription factor activity, 24 h; actives raise or lower the signal
Summary of the method: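 24 h dosing of HepG2 bearing cis-reporter constructs; mRNA readout by RT-PCR/CE fluorescence; bidirectional fit, DMSO baseline.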

[9] = ATG_FoxO_CIS: Attagene CIS-FACTORIAL HepG2 Assay for human Forkhead box O (FoxO) (AID 2282943); conditions: HepG2 Attagene cis-reporter, FoxO element, mRNA; actives raise or lower the signal
Summary of the method: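 Endogenous transcription factor activity read from multiplexed cis-promoter reporter transcripts in transiently transfected HepG2, 24 h after dosing. Reporter RNA measured via RT-PCR plus capillary electrophoresis of FAM-labeled products; gain or loss relative to DMSO.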

[10] = ATG_GATA_CIS: Attagene CIS-FACTORIAL HepG2 Assay for human GATA Binding Protein (AID 2282944); conditions: HepG2 GATA cis-element reporter, Attagene multiplex mRNA; actives raise or lower the signal
Summary of the method: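 Transient MRTU transfection, HepG2, 24 h compound exposure. Total RNA → oligo(dT) RT → PCR → 6-FAM primer extension → HpaI cut → CE. Bidirectional fit vs DMSO.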

[11] = ATG_GLI_CIS: Attagene CIS-FACTORIAL HepG2 Assay for human Zinc Finger Protein GLI1 (AID 2282945); conditions: HepG2, Attagene cis-factorial reporter mRNA, GLI element; actives raise or lower the signal
Summary of the method: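 Bidirectional curve fits relative to DMSO, using reporter mRNA levels from RT-PCR plus capillary electrophoresis. Cells were HepG2 transiently carrying cis-regulated reporter constructs, harvested 24 h after dosing.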

[12] = target: Bile acid receptor (Homo sapiens) (UniProt Q96RI1); assay: ATG_IR1_CIS: Attagene CIS-FACTORIAL HepG2 Assay for human Nuclear Receptor Subfamily 1 Group H Member 4 (NR1H4), IR1 submotif (AID 2282946); conditions: IR1 reporter transcription, actives raise or lower the signal
Summary of the method: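 HepG2 cells transiently transfected with multiplexed cis-element reporter units read endogenous transcription factor activity. After 24 h compound exposure, reporter mRNA was quantified by RT-PCR, fluorescent labelling, HpaI digestion and capillary electrophoresis; bidirectional fitting versus DMSO baseline.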

[13] = ATG_GRE_CIS: Attagene CIS-FACTORIAL HepG2 Assay for human Glucocorticoid Response Elements (GRE) (AID 2282947); conditions: HepG2 GRE cis-reporter, Attagene multiplex mRNA; actives raise or lower the signal
Summary of the method: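 Reporter transcripts read by RT-PCR with capillary electrophoresis fluorescence after a 24 h chemical exposure of HepG2 cells transiently transfected with multiple cis-element reporter units. Gain or loss fitted against DMSO.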

[14] = ATG_ISRE_CIS: Attagene CIS-FACTORIAL HepG2 Assay for human Interferon Regulatory Factor 1 (IRF1) binding to an Interferon-Stimulated Response Element (ISRE) (AID 2282948); conditions: HepG2 ISRE cis-reporter (Attagene), mRNA transcription readout; actives raise or lower the signal
Summary of the method: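 Multiplexed mRNA reporter readout in human liver HepG2 cells: cis-element-driven reporters transfected, compound added for 24 h, transcripts amplified, fluorescently labelled and sized by capillary electrophoresis; curve fitting bidirectional against DMSO.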

[15] = ATG_M_32_CIS: Attagene CIS-FACTORIAL HepG2 Assay for M32 Transcription Factor (Internal Marker) (AID 2282949); conditions: HepG2 Attagene cis-factorial M32 reporter, mRNA; actives raise or lower the signal;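 also: background control marker of the multiplexed CIS panel rather than a real target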
Summary of the method: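 HepG2 transfectants (cis-regulated reporter transcription units) dosed 24 h. Reporter mRNA by RT-PCR plus CE, analysed as gain or loss relative to DMSO.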

[16] = ATG_M_06_CIS: Attagene CIS-FACTORIAL HepG2 Assay for M06 Transcription Factor (Internal Marker) (AID 2282950); conditions: HepG2 Attagene CIS-FACTORIAL M06 internal marker reporter; actives raise or lower the signal
Summary of the method: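 Read-out is fluorescence of labelled reporter cDNA fragments resolved by capillary electrophoresis after RT-PCR. Cells: HepG2 carrying transfected cis-promoter reporter units, treated 24 h. Gain or loss of signal fitted relative to DMSO.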

[17] = target: Hypoxia-inducible factor 1-alpha (Homo sapiens) (UniProt Q16665); assay: ATG_HIF1a_CIS: Attagene CIS-FACTORIAL HepG2 Assay for human Hypoxia Inducible Factor 1 (HIF1A) (AID 2282951); conditions: HepG2 Attagene cis-factorial HIF1a reporter transcription; actives raise or lower the signal
Summary of the method: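 After 24 h chemical exposure of reporter-transfected HepG2 cells, reporter cDNA was PCR-amplified, labelled by 6-FAM primer extension (2 min 95 C, 20 s 68 C, 10 min 72 C), HpaI-cut (2 h, 37 C) and analysed by CE.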

[18] = target: Hepatocyte nuclear factor 6 (Homo sapiens) (UniProt Q9UBC0); assay: ATG_HNF6_CIS: Attagene CIS-FACTORIAL HepG2 Assay for human Hepatocyte Nuclear Factor 6 (HNF6) (AID 2282952); conditions: HepG2 Attagene cis-factorial HNF6 reporter transcription; actives raise or lower the signal
Summary of the method: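 Using cis-element reporters in HepG2 liver cells, the assay tracks endogenous factor-driven transcription 24 h post-dosing. Signal comes from 6-FAM-labelled, HpaI-digested RT-PCR fragments, with gain or loss scored against DMSO.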

[19] = target: Heat shock factor protein 1 (Homo sapiens) (UniProt Q00613); assay: ATG_HSE_CIS: Attagene CIS-FACTORIAL HepG2 Assay for human Heat Shock Transcription Factor 1 (HSE) (AID 2282953); conditions: HepG2 HSE cis-reporter, Attagene RNA transcription; actives raise or lower the signal
Summary of the method: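 HepG2, transient MRTU transfection, cis-promoter reporters (endogenous TF activity). 24 h compound. RNA → oligo(dT) RT → PCR → 6-FAM primer extension → HpaI cut → CE. Bidirectional fit vs DMSO.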

[20] = ATG_MRE_CIS: Attagene CIS-FACTORIAL HepG2 Assay for human Metal Responsive Element (MRE) (AID 2282954); conditions: HepG2 MRE cis-reporter transcription, Attagene multiplex; actives raise or lower the signal
Summary of the method: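 Endogenous MRE-dependent transcription read as reporter mRNA in transiently transfected human HepG2 cells at 24 h. RNA reverse-transcribed, PCR-amplified, labelled and resolved by capillary electrophoresis; gain or loss relative to DMSO.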

Measured: AC50

Sequence of Bile acid receptor (Homo sapiens) (Q96RI1 whole entry, looked up): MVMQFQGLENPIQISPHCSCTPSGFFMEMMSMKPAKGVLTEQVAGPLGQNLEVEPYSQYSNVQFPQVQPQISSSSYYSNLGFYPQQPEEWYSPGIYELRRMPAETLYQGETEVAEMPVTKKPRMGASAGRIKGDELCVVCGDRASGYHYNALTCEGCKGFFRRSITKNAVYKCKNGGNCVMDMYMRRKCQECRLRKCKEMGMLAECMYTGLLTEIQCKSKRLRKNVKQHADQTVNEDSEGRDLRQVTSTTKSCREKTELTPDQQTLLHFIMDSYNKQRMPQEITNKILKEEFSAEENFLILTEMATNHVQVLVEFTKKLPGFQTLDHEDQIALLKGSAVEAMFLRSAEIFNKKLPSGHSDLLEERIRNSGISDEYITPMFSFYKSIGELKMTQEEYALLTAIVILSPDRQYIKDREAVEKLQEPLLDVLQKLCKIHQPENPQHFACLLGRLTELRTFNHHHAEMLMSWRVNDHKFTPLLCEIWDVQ
Sequence of Hepatocyte nuclear factor 3-beta (Homo sapiens) (Q9Y261 whole entry, looked up): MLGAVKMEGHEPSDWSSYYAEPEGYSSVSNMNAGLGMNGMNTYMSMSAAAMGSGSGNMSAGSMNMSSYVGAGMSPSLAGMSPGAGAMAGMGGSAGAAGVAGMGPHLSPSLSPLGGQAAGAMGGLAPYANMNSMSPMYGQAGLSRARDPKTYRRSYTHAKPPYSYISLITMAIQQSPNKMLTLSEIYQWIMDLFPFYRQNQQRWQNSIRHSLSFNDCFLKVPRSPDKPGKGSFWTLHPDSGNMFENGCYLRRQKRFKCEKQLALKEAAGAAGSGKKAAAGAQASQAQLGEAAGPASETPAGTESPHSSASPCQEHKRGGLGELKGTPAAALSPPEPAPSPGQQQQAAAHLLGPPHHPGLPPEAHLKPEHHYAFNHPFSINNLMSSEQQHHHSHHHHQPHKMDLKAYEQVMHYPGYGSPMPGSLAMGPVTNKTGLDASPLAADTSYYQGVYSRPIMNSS
Sequence of Hypoxia-inducible factor 1-alpha (Homo sapiens) (Q16665 whole entry, looked up): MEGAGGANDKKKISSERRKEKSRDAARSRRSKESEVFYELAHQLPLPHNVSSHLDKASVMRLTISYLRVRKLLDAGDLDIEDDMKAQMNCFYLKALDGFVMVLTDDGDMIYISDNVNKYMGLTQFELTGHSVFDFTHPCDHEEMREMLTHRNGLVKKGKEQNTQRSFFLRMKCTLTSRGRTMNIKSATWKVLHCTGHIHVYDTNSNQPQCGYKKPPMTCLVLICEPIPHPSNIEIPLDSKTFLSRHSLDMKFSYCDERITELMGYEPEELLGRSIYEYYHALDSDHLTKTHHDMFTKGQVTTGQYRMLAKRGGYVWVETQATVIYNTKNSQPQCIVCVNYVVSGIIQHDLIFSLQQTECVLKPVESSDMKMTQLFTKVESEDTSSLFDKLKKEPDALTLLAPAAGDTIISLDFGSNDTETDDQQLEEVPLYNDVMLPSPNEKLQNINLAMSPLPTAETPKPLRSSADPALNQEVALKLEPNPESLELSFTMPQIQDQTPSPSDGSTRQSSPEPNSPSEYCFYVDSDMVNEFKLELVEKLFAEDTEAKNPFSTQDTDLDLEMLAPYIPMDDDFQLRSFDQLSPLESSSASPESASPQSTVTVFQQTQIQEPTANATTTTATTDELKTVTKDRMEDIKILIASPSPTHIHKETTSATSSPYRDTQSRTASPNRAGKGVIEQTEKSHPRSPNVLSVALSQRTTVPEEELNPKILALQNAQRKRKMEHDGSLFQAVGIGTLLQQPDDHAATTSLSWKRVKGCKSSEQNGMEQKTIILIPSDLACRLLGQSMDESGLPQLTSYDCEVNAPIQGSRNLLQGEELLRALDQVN
Sequence of Heat shock factor protein 1 (Homo sapiens) (Q00613 whole entry, looked up): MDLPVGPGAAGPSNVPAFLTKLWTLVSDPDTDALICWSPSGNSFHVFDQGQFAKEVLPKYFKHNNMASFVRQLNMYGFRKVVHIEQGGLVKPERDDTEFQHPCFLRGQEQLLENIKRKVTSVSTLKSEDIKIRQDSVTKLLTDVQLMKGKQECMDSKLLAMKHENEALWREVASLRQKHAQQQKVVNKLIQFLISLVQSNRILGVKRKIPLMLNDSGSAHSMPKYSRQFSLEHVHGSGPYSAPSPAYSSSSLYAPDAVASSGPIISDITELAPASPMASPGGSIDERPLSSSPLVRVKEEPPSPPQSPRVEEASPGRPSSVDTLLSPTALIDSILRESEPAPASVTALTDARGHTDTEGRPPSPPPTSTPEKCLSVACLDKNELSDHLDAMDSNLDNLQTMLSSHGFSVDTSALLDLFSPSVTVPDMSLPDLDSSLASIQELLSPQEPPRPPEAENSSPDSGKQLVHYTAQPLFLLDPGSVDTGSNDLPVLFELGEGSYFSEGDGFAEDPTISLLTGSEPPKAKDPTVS
Sequence of Transcription factor E2F1 (Homo sapiens) (Q01094 whole entry, looked up): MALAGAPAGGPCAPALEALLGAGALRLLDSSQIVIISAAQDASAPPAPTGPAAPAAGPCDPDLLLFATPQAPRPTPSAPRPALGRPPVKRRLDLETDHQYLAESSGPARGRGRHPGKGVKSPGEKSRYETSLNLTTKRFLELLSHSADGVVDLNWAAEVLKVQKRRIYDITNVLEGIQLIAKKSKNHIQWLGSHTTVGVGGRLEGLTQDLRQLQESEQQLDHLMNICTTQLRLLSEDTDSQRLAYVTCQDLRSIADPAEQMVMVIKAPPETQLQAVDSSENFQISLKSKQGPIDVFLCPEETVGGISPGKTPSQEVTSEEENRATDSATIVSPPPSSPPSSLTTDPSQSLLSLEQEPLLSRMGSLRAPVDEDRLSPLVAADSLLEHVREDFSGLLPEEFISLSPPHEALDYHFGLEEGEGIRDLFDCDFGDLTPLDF
Sequence of Hepatocyte nuclear factor 6 (Homo sapiens) (Q9UBC0 whole entry, looked up, the tested form may be a part): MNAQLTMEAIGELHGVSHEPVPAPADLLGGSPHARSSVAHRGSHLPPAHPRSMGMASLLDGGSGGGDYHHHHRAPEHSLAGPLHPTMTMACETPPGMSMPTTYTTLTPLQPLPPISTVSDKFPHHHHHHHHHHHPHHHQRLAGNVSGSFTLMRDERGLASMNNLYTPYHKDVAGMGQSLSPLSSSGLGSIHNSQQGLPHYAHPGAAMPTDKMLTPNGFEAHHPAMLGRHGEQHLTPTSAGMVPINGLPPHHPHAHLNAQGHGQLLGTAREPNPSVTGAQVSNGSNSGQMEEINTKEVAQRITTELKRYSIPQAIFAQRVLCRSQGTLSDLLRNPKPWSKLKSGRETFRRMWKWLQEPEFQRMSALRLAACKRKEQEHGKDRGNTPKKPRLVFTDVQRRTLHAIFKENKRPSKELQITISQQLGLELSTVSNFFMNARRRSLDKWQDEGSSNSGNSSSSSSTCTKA

C=CC(=O)OCC(F)(F)C(F)(F)C(F)(F)C(F)(F)COC(=O)C=C
active: [2] 34.9 µM | [4] 63 µM | [11] 81.1 µM | [14] 61.4 µM | [17] 33.8 µM | [18] 60.3 µM | [19] 79 µM | [20] 56.7 µM
inactive: all other assays above

CNC(=S)NC
not listed: [19]
inactive: all other assays above

O=C(O)C(F)(OC(F)(F)C(F)(OC(F)(F)C(F)(F)C(F)(F)F)C(F)(F)F)C(F)(F)F (configuration not stated)
not listed: [16]
inactive: all other assays above

[Co]
not listed: [16] | [19]
inactive: all other assays above

C(=C(c1ccccc1)c1ccccc1)c1ccccc1
active: [6] 0.0294 µM
not listed: [3]
inactive: all other assays above

C#C[C@]1(O)CC[C@H]2[C@@H]3CCc4cc(OC)ccc4[C@H]3CC[C@@]21C
active: [6] 0.00935 µM | [20] 7.54 µM
not listed: [16] | [19]
inactive: all other assays above

O=C(O)C(F)(F)C(F)(F)F
not listed: [3]
inactive: all other assays above
